# Experimental data as given in the supplement of paper PMC3334620.
# Over roughly 33,000 sequences, “E-score (-0.5 to 0.5)” has its median near -8e-05; the highest 2% begin near 0.23. The sample holds the highest values, similar sequences and a random draw of the others, so the mix is not that of the screen.
# Target: T1, Nrg2 (UniProt P38082)
# T1 sequence: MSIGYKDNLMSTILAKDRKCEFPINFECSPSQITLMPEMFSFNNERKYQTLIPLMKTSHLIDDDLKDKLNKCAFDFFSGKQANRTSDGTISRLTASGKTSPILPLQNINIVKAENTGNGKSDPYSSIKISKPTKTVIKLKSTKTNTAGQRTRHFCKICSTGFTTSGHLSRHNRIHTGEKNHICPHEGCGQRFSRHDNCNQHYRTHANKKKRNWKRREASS
# Assay: PBM E-score (8-mer binding enrichment) (E-score (-0.5 to 0.5)); higher = stronger / more preferred TF binding
# Conditions: protein concentration: 100 nM; construct: GST-full length
# Summary of the method: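 GST-tagged yeast TFs (full-length or DNA-binding domain) were made by PURExpress in vitro transcription/translation and applied at about 100-200 nM to universal all-10-mer Agilent arrays. The arrays were made double-stranded by primer extension, on fresh or once-stripped slides. Bound protein was detected with fluorescent anti-GST, and scans were normalised with masliner. Each ungapped eight-base word, pooled with its reverse complement, received an E-score (modified Wilcoxon-Mann-Whitney statistic) from the Universal PBM Analysis Suite.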
row,Sequence,PBM E-score
1,AATCTCAA,0.124
2,CGTCAGGA,-0.112
3,ACCGCATA,0.0956
4,ATTAACCG,0.107
5,AAAACCAT,0.137
6,TATATAAA,0.2
7,GGGTCCAC,0.301
8,AATTCAAC,0.256
9,CCGCGCCG,-0.0754
10,CTCGGCCA,0.104
11,TCCGTGCA,0.134
12,AGCTATAC,-0.101
13,CAACGGTG,-0.187
14,AATAATAT,0.283
15,AGGTCCAC,-0.199
16,ACACCGAC,-0.151
17,ATTGTGCA,0.0869
18,CCGAACGC,0.0363
19,GGCGCCTA,-0.0964
20,CAAAAGGA,-0.0703
21,CCTCGTAC,0.0199
22,AACTACAT,-0.038
23,CTACTTGC,0.141
24,CGCCTAGC,-0.315
25,TGTTGCAA,0.268

row,Sequence,PBM E-score
1,CGCGCTGA,0.0409
2,CAATCGAA,0.258
3,TGAATTAA,0.273
4,ATCTATGG,-0.0899
5,AAACCGAT,-0.137
6,GATCCAGA,0.187
7,CATCTAAC,-0.152
8,TCGATACA,0.243
9,CTTTGGGA,-0.076
10,ATCTTTGC,0.133
11,ATGAGCAA,0.121
12,AGCAGACT,-0.138
13,GAGTCAGC,-0.151
14,CTGCGCTC,-0.146
15,AAGGAAAA,0.0535
16,GCCCTGAA,0.22
17,CTACAATA,0.00041
18,AGGCTTTG,-0.058
19,ACTAGTAG,0.0854
20,GAATGATC,-0.0614
21,CTATCTCA,0.0251
22,GATAAAAA,-0.00426
23,CGGTGATA,-0.0567
24,AGGGGCCC,0.276
25,CACAAGAA,0.245

row,Sequence,PBM E-score
1,ACAACACA,0.0869
2,GTTTACTA,0.155
3,CGGTCGAC,-0.0395
4,AAAAATTG,-0.095
5,AGCTACTA,0.0519
6,AGCCTACG,0.0365
7,CATGAATC,0.115
8,ACTTGGAG,-0.108
9,CTAGTCGA,-0.0659
10,AATCTCGG,0.0273
11,AAATAATT,0.243
12,ACGGACAA,0.233
13,CAGCAACA,0.159
14,ATGGACCC,0.206
15,ATATTAAA,0.29
16,CACCCTGA,0.201
17,GAATAACA,0.265
18,CTTGCGCC,-0.0573
19,CGTGTCCC,-0.104
20,AGCTTGTA,-0.00311
21,CGAGTTCC,0.0649
22,CAAATGCA,-0.0764
23,CGGGAATA,0.0776
24,AAATGAAC,0.0486
25,TACCGCGA,0.0041

row,Sequence,PBM E-score
1,AATCTAAC,0.0101
2,AAGAATCC,0.0617
3,AGTGCAAT,0.0654
4,AAAGCGCA,0.012
5,AAGTATTA,0.129
6,CCCCTGTC,-0.151
7,AATTTATC,0.312
8,CCTATATA,0.0688
9,CGGCATTA,0.0976
10,TATTACCA,0.0363
11,CTGGGTCC,-0.288
12,CCATGCAA,0.247
13,ACCCTGTA,0.347
14,GTAGGTAA,0.00715
15,TACCATCA,-0.169
16,GTAAACAC,-0.0176
17,CGAGCGAG,0.249
18,CAGATGAA,0.026
19,ACCCGCCG,0.201
20,GTGTAGAA,-0.191
21,ACTAATCT,0.00502
22,ACTCCAGC,-0.0193
23,AGGGTACT,0.255
24,GCCGGACA,0.0968
25,AATTCAGT,-0.0207

row,Sequence,PBM E-score
1,CTAAATAC,0.0507
2,CCAGGGCC,0.106
3,AAGGGGTC,0.239
4,AATGCGCG,0.177
5,CGGCGCGA,0.121
6,GTCAGGCA,-0.108
7,CGCGGATC,0.037
8,GTTAGGCA,-0.146
9,ACCCTGCC,0.0806
10,AGAGCGCT,0.0785
11,CTAAATCA,0.0351
12,ACAGAGCT,-0.214
13,ATTCGTCG,-0.00164
14,CTTTCACC,-0.0112
15,ACAGTAGA,0.138
16,GGCCAACC,0.0203
17,GATTAGAA,0.0967
18,ATGAAGTA,0.0961
19,AGTCATAT,0.0126
20,CCGCGAAA,0.0786
21,CTAATAAA,0.259
22,ACCTGTGC,-0.0445
23,GGCGAACA,-0.00418
24,ACGGAAGC,-0.0173
25,CATTGGCC,-0.0708

row,Sequence,PBM E-score
1,AGATTCGA,0.0269
2,CTAGTCAC,-0.122
3,GGGTTTAC,-0.0342
4,CCTAATCG,0.16
5,CTATATAC,0.238
6,TGATAGAA,-0.0926
7,GACGCTAC,-0.0645
8,CAGTTGGA,-0.00944
9,CATGGTCA,0.236
10,ATCGAGCG,0.229
11,ACTGCTCT,0.00123
12,GAGTCTGA,-0.0871
13,CGCTTATC,-0.0744
14,TAAAACTA,0.0863
15,ACACAGGG,0.238
16,ACGTCTTG,-0.0332
17,CTATTTCC,0.255
18,AACAAAGG,0.0899
19,GCATATCA,0.256
20,ACCTGACC,-0.197
21,TATATTAA,0.234
22,CTCCTGTA,-0.111
23,AAGGGTCC,0.439
24,CATATTAA,0.129
25,CAAAATCG,0.109

row,Sequence,PBM E-score
1,CGTCCTTA,-0.0686
2,CAAAGCGG,-0.0751
3,AATTAGTC,0.107
4,CACGCAGG,0.0602
5,ATACATAC,0.0623
6,AACGCGCA,0.0385
7,TAACTGCA,0.157
8,GAATCCTC,-0.1
9,CGCCATGA,-0.0296
10,ATACAACC,-0.00323
11,GAAGAACA,0.155
12,GCGCGCCC,0.0648
13,AGCCTGTA,-0.126
14,ACGCGGAA,-0.0174
15,GTCTTTCA,-0.177
16,AAGGGTCT,0.273
17,AACCCCAA,0.147
18,GCAGGGAC,0.28
19,AAATTCGC,0.234
20,AACTAATA,0.354
21,ACCGCAGA,-0.0429
22,AACGGCAT,0.23
